# An excerpt weighted towards active compounds, which were near 17% of everything screened.
# DT40 TDP1 no CPT: qHTS for Inhibitors of human tyrosyl-DNA phosphodiesterase 1 (TDP1): qHTS in cells in absence of CPT | DT40 Tdp1-/- hTDP1 cells, no CPT, ATP luminescence, 48 h | Potency, µM (highest dose often 46.2 µM), for the others: at the top dose activity change, negative = growth inhibition, usual class: inhibitors | 15% of 420,000 active | AID 686978, 2013; also: % is scaled to controls: 0 for no effect and ±100 for the full control effect; nearly all actives have a fitted effect of over 55% in size
#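 A cellular qHTS used chicken DT40 cells lacking endogenous Tdp1 but carrying stably transfected human TDP1. Compounds were applied without camptothecin, and cell growth kinetics were judged by ATP-dependent luminescence after ≥48 hr.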
# TDP1 block: inhibitors of human tyrosyl-DNA phosphodiesterase TDP1; Q9NUW8; recombinant TDP1, AlphaScreen DNA substrate cleavage; Potency, µM (doses to about 130 µM), inactives show at the top dose activity change, negative = inhibition, most hits filed as inhibitors; 0.28% of 350,000 active; AID 485290; also: % is scaled to controls: 0 for no effect and ±100 for the full control effect; nearly all actives have a fitted effect of over 40% in size
#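 Recombinant E. coli-expressed Tdp1 (1 nM) preincubated with compound 15 min at RT, then 5'-biotin/3'-phosphotyrosine-FITC DNA substrate (15 nM) added for 5 min. AlphaScreen beads (10 ug/ml) added, 10 min RT; tyrosine-FITC cleavage read as signal loss.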
# ClpP mod: qHTS Assay for Activators of ClpP; ATP-dependent Clp protease proteolytic subunit (Bacillus subtilis (strain 168)), P80244; purified B. subtilis ClpP, FRET peptide cleavage, 20 min; Potency, µM (series often up to 57.5 µM), for inactives: top-dose activity change, negative = active; 1.9% of 340,000 active; AID 651965, 2013; active = well fitted falling curve with a large enough effect; inconclusive = small, poorly fitted or top-dose-only effect; inactive = no such curve, though single readings can be large or run the other way; also: the source files actives as falling curves though it sought activators and does not explain the sign; nearly all actives have a fitted effect of over 65% in size
# Target sequence (P80244 whole entry, looked up): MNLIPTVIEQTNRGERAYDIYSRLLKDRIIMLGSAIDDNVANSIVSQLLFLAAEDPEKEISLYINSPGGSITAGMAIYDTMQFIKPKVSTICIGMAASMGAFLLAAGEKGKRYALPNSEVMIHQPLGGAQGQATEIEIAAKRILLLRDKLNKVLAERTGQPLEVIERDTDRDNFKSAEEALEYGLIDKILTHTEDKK
#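 Purified B. subtilis ClpP, 10 microg/mL final in Tris/HCl pH8 with KCl, BSA, glycerol and Tween-20, cleaved an Abz/nitrotyrosine-quenched decapeptide. Fluorescence (ex 320, em 430) was read at 0 and 20 min at room temperature. Delta was normalized to 5.8 microM ADEP and DMSO/no-enzyme controls.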
# DT40 TDP1 CPT: growth inhibition of DT40 Tdp1-/-;hTDP1 cells with camptothecin (screen for TDP1 inhibitors); chicken DT40 Tdp1-/-;hTDP1 cells + 20 nM CPT, ATP luminescence, 48 h; Potency, µM (titrated, usually from 46.2 µM), inactives show top-dose activity change, negative = growth inhibition, most hits filed as inhibitors; 12% of 420,000 active; also: % is scaled to controls: 0 for no effect and ±100 for the full control effect; nearly all actives have a fitted effect of over 55% in size
#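 Chicken DT40 Tdp1-/- cells stably complemented with human TDP1 were seeded at 400 cells/well in medium containing 20 nM camptothecin, exposed to pin-transferred compounds, and grown at 37 °C for at least 48 hr. Viability was read as ATP luminescence.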
# Numbers without * were called inactive; ? = inconclusive; / = no result given; [ ] = remark or other dose. Unless noted, calls follow the shape of the dose curve; as a rule, active = well fitted curve in the direction sought with a large enough effect; inconclusive = small, poorly fitted or top-dose-only effect, or another doubt; inactive = no such curve, though single readings can be large; an effect the other way counts as inactive or inconclusive. Potency is read from the fitted curve at half-maximal effect.
SMILES,DT40 TDP1 no CPT,TDP1 block,ClpP mod,DT40 TDP1 CPT
CN(C)c1ccc(C=Cc2cnccn2)cc1,?,/,/,-1%
O=C(O)CC1S/C(=N/N=C/c2ccc([N+](=O)[O-])cc2)N(c2ccc(O)cc2)C1=O (configuration not stated),-15%,0%,/,8%
CCN(CC)CCCNC(=O)CSc1nc(-c2ccc(OC)cc2)cc(C(F)(F)F)n1,?,-5%,5%,?
CCC(C)OC(=O)C[N+](C)(C)CCOC1CC2CCC1(C)C2(C)C (configuration not stated),1.5µM*,-3%,/,1.2µM*
N#Cc1nc(N2CCCC2)nc(N(c2ccccc2)c2ccccc2)n1,-20%,-1%,-15%,9%
O=C(CSC1=NCCN1)NC12CC3CC(CC(C3)C1)C2,15µM*,2%,0%,26µM*
Cc1ccc(Cn2c(=O)n(CC3CCC(C(=O)N4CCOCC4)CC3)c(=O)c3sccc32)cc1 (configuration not stated),16µM*,8%,0%,21µM*
Cn1cccc1/C=C1/SC(=S)N(CC(=O)O)C1=O,-10%,-8%,-1%,0%
CCOC(=O)c1c(NC(=O)CN2C(=O)C(=O)N(C(C)C)C2=O)sc(C)c1CC,?,1%[56.1 µM],5%,?
Nc1nc2ccc(Cl)cc2cc1C(=O)NCCc1c[nH]c2ccccc12,?,/,-9%,8.2µM*
CCOC(=O)CSC1=Nc2ccccc2C2=NC(CCC(=O)NCc3ccccc3)C(=O)N12 (configuration not stated),?,-4%,4%,?
O=C(Nc1cc(C(F)(F)F)ccc1-n1cncn1)c1ccc([N+](=O)[O-])o1,21µM*,/,-4%,10µM*
O=C(c1ccco1)c1coc2c1cc(O)c1ccccc12,7%,7%,0%,-18%
CCOC(=O)N1CCN(C(=O)c2ccc(Oc3ccc([N+](=O)[O-])cc3)cc2)CC1,23µM*,3%,/,16µM*
C/C(=C\c1ccco1)C1C(C#N)=C(N)OC2=C1C(=O)CC(C)(C)C2 (configuration not stated),?,7%,-3%,26µM*
COc1cc(CNC[C@H]2O[C@@H](n3ccc(N)nc3=O)[C@H](O)[C@@H]2O)ccc1OCc1ccc(C)cc1,-11%,/,1%,-1%
Cc1cc(=O)oc2ccc(OC(C)C(=O)O)cc12 (configuration not stated),-19%,-5%,32µM*,11%
Cc1ccc(-n2[nH]c(C)c(/C=N/c3ccccn3)c2=O)cc1,?,-2%,-1%,?
COC1=CCC2([N+](=O)[O-])CN(CCO)CC1([N+](=O)[O-])C2 (configuration not stated),16%,0%,-5%,4%
O=C(NCc1nnc(SCC(=O)N2CCC(Cc3ccccc3)CC2)o1)c1ccccc1F,16µM*,0%,-1%,?
Nc1[nH]n2c(=O)cc(-c3ccccc3)nc2c1N=Nc1ccccc1,5.2µM*,9%,6%,3.3µM*
CSc1ncnc2ncn(C)c12,12%,/,/,19%
COc1ccc(CN2CSC(=S)N(Cc3ccccc3)C2)cc1,?,-1%,-2%,?
O=C(CC1(O)C(=O)N(Cc2ccccc2)c2ccc(Br)cc21)c1ccccc1 (configuration not stated),5.8µM*,/,-5%,15µM*
COc1ccc(C(=O)/C=C/Nc2ccc(NC(C)=O)cc2)cc1OC,?,7%,1%,16µM*
COc1ccc(CC(=O)OCC(=O)c2c(N)n(C)c(=O)n(C)c2=O)cc1OC,?,-1%[56.1 µM],0%,-3%

# Bioassay records (PubChem BioAssay)
